This is a sample that favours compounds with a hit; in the whole collection about 3.2% have one here.
CBFb RUNX1 block: qHTS Assay for Compounds Blocking the Interaction Between CBF-beta and RUNX1 for the Treatment of Acute Myeloid Leukemia; 230,000 tested, under 10 active; AID 1477, 2009; AlphaScreen CBFb-His/RUNX1-biotin binding, biochemical; Runt-related transcription factor 1 (Homo sapiens) + Core-binding factor subunit beta …; Potency, µM (doses to about 59.8 µM), actives largely listed as inhibitors
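His-tagged CBF-beta and biotinylated RUNX1 (30 nM each) were premixed 20 min at room temperature, exposed to compound for 15 min, then given nickel-chelate and streptavidin AlphaScreen beads (50 ng each). After 90 min, AlphaScreen signal was read.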
Lamin A splicing: qHTS Assay for Modulators of Lamin A Splicing; HeLa LMNA splicing GFP/RFP minigene ratio, 48 h; actives 0.01% (n = 200,000); AID 1487, 2009; Potency, µM (highest dose often 46.1 µM), actives largely listed as inhibitors; active means well fitted inhibition curve with a large enough effect in the signal ratio, with a control signal flat, not every such curve was filed as active; inconclusive means small, poorly fitted or top-dose-only effect, or effect the other way, or a change in a side signal; the % refers to the signal ratio
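Read-out is the ratio of GFP to DsRed2 object intensity, acquired by 488 nm laser-scanning cytometry on HeLa lamin A-EGFP minigene reporter cells. Compound incubation 48 hrs at 37 °C in Opti-MEM with 2% FBS; DMSO 0.5% final.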
JMJD2E inh: qHTS Assay for Inhibitors of Human Jumonji Domain Containing 2E (JMJD2E); Lysine-specific demethylase 4E (Homo sapiens), B2RXH2; JMJD2E catalytic domain, FDH-coupled NADH fluorescence (FDH is formaldehyde dehydrogenase); Potency, µM (series often up to 57.1 µM), most hits filed as inhibitors; actives 1.6% (n = 230,000); active means well fitted inhibition curve with a large enough effect, not every such curve was filed as active; inconclusive means small, poorly fitted or top-dose-only effect, or another doubt; inactive means no such curve, though single readings can be large or run the other way; further: nearly all actives have a fitted effect of over 50% in size
Target sequence (B2RXH2 1-337 limits assumed): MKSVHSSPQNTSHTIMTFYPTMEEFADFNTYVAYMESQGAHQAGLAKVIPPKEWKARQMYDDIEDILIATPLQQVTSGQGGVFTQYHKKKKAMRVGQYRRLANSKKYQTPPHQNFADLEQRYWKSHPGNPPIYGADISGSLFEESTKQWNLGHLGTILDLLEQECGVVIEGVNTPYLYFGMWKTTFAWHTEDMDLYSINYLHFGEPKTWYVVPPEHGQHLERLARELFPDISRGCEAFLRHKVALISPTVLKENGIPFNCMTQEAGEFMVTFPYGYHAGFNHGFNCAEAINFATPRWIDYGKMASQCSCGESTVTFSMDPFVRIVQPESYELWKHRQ
Tau fluor cs: Counterscreen qHTS for Inhibitors of Tau Fibril Formation, Fluorescence Polarization | tau K18 P301L Alexa594 fluorescence, heparin fibrillization | Potency, µM (titrated, usually from 57.7 µM) | actives 0.93% (n = 280,000) | AID 1463, 2008; further: nearly all actives have a fitted effect of over 55% in size
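Human K18 P301L tau (15 uM unlabeled plus 0.24 uM Alexa 594-labeled, final) in 100 mM sodium acetate pH 7 was mixed with compound and 20 uM heparin and incubated 6 hr at 37 C.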
Tau fibril FP: qHTS for Inhibitors of Tau Fibril Formation, Fluorescence Polarization; Microtubule-associated protein tau (Homo sapiens), P10636; K18 P301L tau heparin fibrillization, Alexa594 FP, 6 h; Potency, µM (doses to about 57.7 µM), hits mostly inhibitors; actives 0.39% (n = 280,000); AID 1468, 2008; further: nearly all actives have a fitted effect of over 55% in size
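Quantitative HTS format: compounds meet 15 uM recombinant K18 P301L tau and Alexa 594-tau tracer in 100 mM sodium acetate pH 7; 20 uM heparin triggers fibrillization at 37 C over 6 hr; FP gives the signal.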
Tau ThT inhib: qHTS for Inhibitors of Tau Fibril Formation, Thioflavin T Binding. Microtubule-associated protein tau (Homo sapiens), P10636. recombinant tau K18 P301L, heparin-induced fibrillization, ThT fluorescence. Potency, µM (highest dose often 57.4 µM), usual class: inhibitors. actives 2.1% (n = 270,000). AID 1460, 2008; further: nearly all actives have a fitted effect of over 55% in size
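ThT emission at 510 nm, taken 1 hr after adding 30 uM dye, quantifies aggregates formed when 20 uM heparin acts on human tau K18 P301L for 6 hr at 37 C.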
Tau TEM fibril: Transmission Electron Microscopy Assay for Inhibitors of Tau Fibrillization | shares compounds with Tau ThT inhib | recombinant tau K18 P301L fibrillization, TEM grading; hits give high values | fibril grade (0 = clumped fibrils, 4 = only tiny pieces) (no concentration beside the values) | actives 70% (n = 45) | AID 1719, 2009;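 active means compounds whose electron micrographs showed tau fibrils broken into shorter filaments or fragments, graded high on fibril breakup; inconclusive means micrographs gave an unclear fibril picture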
tau fibril sed: Sedimentation Assay for Inhibitors of Tau Fibrillization. shares compounds with Tau ThT inhib. recombinant tau K18 P301L (four-repeat tau fragment), sedimentation SDS-PAGE densitometry. inhibition, % at 100 µM. actives 50% (n = 110); in the data active means inhibition above about 40%; inconclusive means no clear call, values can overlap the other calls; inactive means below about 18%
Each line names hits and unclear results; the compound was inactive in the other large screens (follow-up assays come after a bar, where shown); [ ] = remark or other dose. Unless noted, the call rests on the fitted dose curve; in most records, active means well fitted curve in the direction sought with a large enough effect; inconclusive means small, poorly fitted or top-dose-only effect, or another doubt; inactive means no such curve, though single readings can be large; an effect the other way counts as inactive or inconclusive.

O=C(Nc1ccccc1)Nc1ccccc1	none (no result: Lamin A splicing) | tau fibril sed inactive
COc1ccc(NC(=O)c2cc(-c3ccco3)nc3ccccc23)cc1S(=O)(=O)N1CCOCC1	CBFb RUNX1 block inconclusive, JMJD2E inh inconclusive, Tau fluor cs inconclusive, Tau ThT inhib inconclusive
CCN(c1ccccc1)S(=O)(=O)c1nnc(NC(=O)C(C)(C)C)s1	Tau fibril FP inconclusive, Tau ThT inhib inconclusive (no result: CBFb RUNX1 block, JMJD2E inh) | tau fibril sed inactive
CC1CCc2nc3ncn(Cc4cccc(F)c4)c(=O)c3cc2C1 (centres undefined)	none (no result: CBFb RUNX1 block, JMJD2E inh)
O=C(Nc1nc2ccc(S(=O)(=O)N3CCCC3)cc2s1)c1ccc(F)cc1	none (no result: CBFb RUNX1 block, JMJD2E inh) | tau fibril sed inactive
COc1ccc2oc(-c3ccc(NC(=O)c4ccc(N5CCOCC5)c([N+](=O)[O-])c4)cc3)nc2c1	Lamin A splicing inconclusive, Tau ThT inhib 2.82µM | Tau TEM fibril inactive | tau fibril sed inactive
Cc1cc(-c2ccccc2)nc2cc(C(=O)Nc3cc(C(F)(F)F)ccc3Cl)nn12	none (no result: CBFb RUNX1 block, Lamin A splicing, JMJD2E inh)
COc1ccc(Nc2nc(-c3sc(NC(C)=O)nc3C)cs2)cc1	Lamin A splicing inconclusive, Tau fluor cs inconclusive, Tau ThT inhib 12.6µM | Tau TEM fibril 3 | tau fibril sed 42.0
O=S(=O)(c1ccc2nc(-c3ccco3)c(-c3ccco3)nc2c1)N1CCOCC1	JMJD2E inh inconclusive, Tau fluor cs 3.98µM[quencher], Tau fibril FP 8.91µM, Tau ThT inhib 3.98µM (no result: CBFb RUNX1 block) | Tau TEM fibril 2 | tau fibril sed 58.0
O=C1CN(C(=O)c2c(F)cccc2Cl)C(c2ccc(F)cc2)c2cc(Br)ccc2N1 (centres undefined)	none (no result: CBFb RUNX1 block, Lamin A splicing, JMJD2E inh)

Source: PubChem (National Center for Advancing Translational Sciences (NCATS))
